Assay outcomes as filed in PubChem BioAssay.
EWS-Fli block: blocks EWS/Fli oncoprotein-driven transcription | A673 NR0B1-luciferase reporter, viability-normalised | inhibition, % at 12.6 µM | hit rate 0.67% among 350,000 | AID 651661;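 active = mean inhibition of at least 50% after viability correction, with every replicate also passing that limit; inconclusive = mean reaches 50% but only one of two replicates passes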;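 also: firefly luciferase signal divided by Alamar Blue viability fluorescence both relative to DMSO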
LGR2 antag: blocks bursicon-induced cAMP signaling via Drosophila LGR2. HEK293 LGR2, CRE-luciferase, bursicon-stimulated, 4 h. inhibition, % at 9.99 µM. hit rate 0.35% among 380,000. AID 720647;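 active = drop in luminescence signal, shown as inhibition above about 50% in the replicate tests, limit read from the data, passing the limit was not always enough; inconclusive = probably only some replicates passing the limit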;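 also: agonist challenge used bursicon conditioned medium at about half maximal strength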
TWEAK Fn14 block: inhibitors of TWEAK-Fn14 interaction signaling; TWEAK-stimulated Fn14 reporter cells, luciferase luminescence, 8 h; AID 1159606; inhibition, % at 10 µM; hit rate 2% among 360,000; in the data active = inhibition above about 50%
LMP1 NFkB inh: Epstein-Barr LMP1 NF-kappaB reporter inhibition; LMP1-induced NF-kappaB luciferase reporter cells, luminescence; inhibition, % at 12.5 µM; hit rate 0.69% among 350,000; AID 504558; in the data active = inhibition above about 41%; inconclusive = no clear call, values can overlap the other calls;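 also: 0% = neutral control wells and 100% = reference inhibitor control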
TROY signal inh: blocks TROY-dependent signaling in reporter cells; Q293 LMP1-TROYcd NF-kB luciferase reporter, 4 h; inhibition, % at 10 µM; hit rate 0.98% among 360,000;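 active = compounds whose plate-normalised and pattern-corrected inhibition of the luciferase reporter signal at the single screening dose is 50% or more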
PAX8 reporter: lowers PAX8-driven luciferase in RMG-I cells; RMG-I TPO-luciferase reporter, SteadyGlo, 24 h; inhibition, % at 12.6 µM; hit rate 1.2% among 360,000;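 active = mean replicate inhibition at least 60% with every replicate also reaching 60%; inconclusive = only one of the two criteria is met; inactive = mean below 60% and not all replicates reaching 60%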;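 also: luciferase light reporting Pax8 driven TPO promoter activity; plate controls were median of neutral control wells for no effect and mitoxantrone controls for full effect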
Starred values were filed as active, the others as inactive; u = inconclusive; x = not tested or not shown. In the library only some 3.2% were active in any assay of this set; here they are far more common.

SMILES | EWS-Fli block | LGR2 antag | TWEAK Fn14 block | LMP1 NFkB inh | TROY signal inh | PAX8 reporter
CCOC(=O)N1CCC(Nc2c(N3CCN(c4cc(Cl)ccc4C)CC3)c(=O)c2=O)CC1 | 15 | 3 | -8 | 7 | 22 | 11
COc1ccc(C(=O)NC2CC2)cc1OC1CCN(Cc2cc(C)c(C)cc2C)CC1 | 9 | -10 | 88* | 5 | 16 | 11
COc1ccccc1NC(=O)N(C)C[C@H]1Oc2ncc(Br)cc2C(=O)N([C@H](C)CO)C[C@@H]1C | 4 | 2 | x | x | x | x
O=C(Nc1cccc(Cl)c1)Nc1cc(S(=O)(=O)N2CCCCC2)ccc1Cl | 23 | 34 | 84* | 4 | 56* | 75*
C=CCn1c(O)c(N=NC(=S)Nc2ccccc2C)c2cc(S(=O)(=O)N3CCOCC3)ccc21 | 45 | 14 | 2 | 43* | -10 | 55
COc1ccc(C(CCNC(C)c2ccccc2)C(C)C)cc1 (configuration not stated) | 39 | 0 | -16 | x | -49 | 23
CC(=O)N1CCCCN2[C@H](C1)[C@H](c1ccc(-c3cccc(C)c3)cc1)[C@@H]2CO | 7 | -1 | x | x | x | 74*
CC(C)Cn1c(N)c(C(=O)COC(=O)CC23CC4CC(CC(C4)C2)C3)c(=O)n(C)c1=O | x | x | 73* | 13 | 59* | x
Cc1ccc(NC(=O)N2CCCc3ccccc32)cc1C | x | -20 | 26 | -16 | 65* | -70
CCCNC(=O)C[C@H]1CC[C@@H]2[C@H](COc3ccc(NC(=O)c4cccc(OC)c4)cc3C(=O)N2C)O1 | -3 | -9 | x | x | x | -12
COc1ccc(/C=N/Nc2nccnc2Cl)cc1 | x | x | 60* | 32 | 22 | x
CCOc1cccc(-c2c(C(=O)N/N=C(\C)c3ccncc3)nnn2-c2nonc2N)c1 | -6 | -4 | 1 | 4 | -17 | -14
O=C(C[C@H]1C=C[C@@H](NC(=O)Nc2ccc(F)cc2)[C@H](CO)O1)NCc1ccccn1 | -1 | -3 | x | x | x | 9
O=C(Nc1ccc(NC(=O)c2ccco2)cc1)c1ccco1 | x | -27 | -14 | -8 | -35 | -85
COC(=O)C1C=CC(OC2OC(COC(C)=O)C(OC(C)=O)C(OC(C)=O)C2OC(C)=O)n2c(=O)n(-c3ccccc3)c(=O)n21 (configuration not stated) | -4 | u | 55* | -4 | -8 | 101*
O=S(=O)(Nc1ccccc1F)c1ccc(Cl)nc1 | -5 | 7 | 17 | 5 | 14 | -6
Cc1cc(S(=O)(=O)c2ccc(Cl)cc2)nc(S(=O)(=O)c2ccc(Cl)cc2)c1C#N | 64* | 14 | 77* | 52* | 57* | 83*
C[C@H]1CN([C@@H](C)CO)C(=O)c2cc(NS(=O)(=O)c3cn(C)cn3)ccc2O[C@H]1CN(C)S(=O)(=O)c1cn(C)cn1 | -7 | 0 | x | x | x | -1
CS(=O)(=O)c1ccc(C(=O)OCc2nnc(-c3ccc(Cl)cc3)o2)cc1[N+](=O)[O-] | x | x | 64* | -10 | 66* | x
COc1ccc(CNC(=O)C2CCN(S(=O)(=O)N3CCCCC3)CC2)cc1 | x | 11 | -16 | 4 | -1 | 1
Cc1ccc(C(=O)NNC(=O)CCCN2C(=O)/C(=C/c3ccccc3Cl)SC2=S)cc1 | 31 | 9 | 48 | 35 | 34 | 19
C[C@@H]1CN([C@@H](C)CO)C(=O)c2cc(NS(=O)(=O)c3ccccc3)ccc2O[C@@H](C)CCCCO[C@H]1CN(C)Cc1ccc(C(=O)O)cc1 | 1 | -3 | x | x | x | -10
COc1ccc(-c2nc(-c3ccccn3)no2)cc1 | 86* | 100* | 102* | 81* | 83* | 104*
COc1ccc2c3c([nH]c2c1)[C@H](CO)N(C(=O)NC(C)C)CC31CCN(C(=O)NC2CCCC2)CC1 | -2 | -12 | x | x | x | x
C[C@]12CCCC(=O)N1CCc1c2[nH]c2ccccc12 | 5 | x | x | x | x | -10
SMILES | EWS-Fli block | LGR2 antag | TWEAK Fn14 block | LMP1 NFkB inh | TROY signal inh | PAX8 reporter
COc1ccc2c(c1)CCCN2C(N)=O | 5 | -1 | 58* | 10 | 4 | x
Cc1ccc(SC2=C(Sc3ccc(C)cc3)C(=O)c3ccccc3C2=O)cc1 | 41 | -91 | 47 | -7 | 60* | 13
C[C@@H]1CCCCO[C@@H](CN(C)Cc2ccc(Cl)c(Cl)c2)[C@@H](C)CN([C@@H](C)CO)C(=O)c2cc(NC(=O)NC3CCCCC3)ccc2O1 | -5 | 8 | x | x | x | 53
CO[C@H]1CN(C)C(=O)c2ccc(NS(=O)(=O)c3ccccc3Cl)cc2OC[C@H](C)NC[C@H]1C | 2 | 0 | x | x | x | x
COc1ccc(/C=C2\SC(=Nc3ccccc3OC)NC2=O)cc1 | 4 | -5 | 24 | -16 | 8 | 24
O=S(=O)(Nc1cccc2cccnc12)c1ccccc1 | 70* | 3 | 101* | -1 | 29 | 105*
C/C=C/c1ccc([C@H]2[C@@H](CO)N(C(C)=O)C23CN(S(C)(=O)=O)C3)cc1 | 1 | 9 | x | x | x | -3
O=C(NNc1c(Cl)cccc1Cl)c1c(F)cccc1Cl | -4 | 12 | 1 | -1 | -10 | 23
CCCN1CCc2[nH]c(=S)[nH]c(=O)c2C1 | -10 | -3 | -14 | -2 | 8 | 72*
CSc1nnc(-c2ccccc2)o1 | x | -2 | -11 | -165 | -10 | x
CCN(CC)c1ccc(/C=N/Nc2ccc(C)cc2)c(O)c1 | -3 | x | -10 | -18 | 7 | 15
Cc1ccc(S(=O)(=O)N(C)C[C@@H]2OCCCC[C@@H](C)Oc3ccc(NC(=O)NC(C)C)cc3C(=O)N([C@H](C)CO)C[C@H]2C)cc1 | -3 | 11 | x | x | x | -10
CC(=O)N1CCN(c2ccc(NC(=O)c3ccc4c(c3)OCCO4)cc2Cl)CC1 | -67 | -36 | -14 | -7 | 7 | -34
CCOc1ccc(C(=O)O/N=C(\N)c2ccccn2)cc1 | 81* | 103* | 103* | 88* | 87* | 128*
CN(C)CCNc1ccc(CO)c2sc3ccc(O)cc3c(=O)c12 | 43 | x | -90 | 49* | -53 | 96*
COc1ccc(S(=O)(=O)Nc2ccc3c(c2)C(=O)N([C@H](C)CO)C[C@H](C)[C@@H](CN(C)C(=O)Nc2ccc4c(c2)OCO4)OCCCC[C@H](C)O3)cc1 | -6 | -18 | x | x | x | 11
